Results: PubChem BioAssay (NCI)
About 83,000 compounds went through this panel and 20% of them were active in at least one assay; those are over-represented in the sample as a whole.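 Single-dose data. Exposure time 48 hours. Values below 10 considered active.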 The source made the active and inactive calls.

How the values were obtained:
Assay in all cases: NCI-60 one-dose screen, 48 h (100 = growth as untreated, 0 = no growth, -100 = all killed)
Conditions in all cases: 10 µM
HCT-15 colon = system: HCT-15 colon
HT29 colon = system: HT29 colon
SNB-75 CNS = system: SNB-75 CNS
SNB-19 CNS = system: SNB-19 CNS
U251 CNS = system: U251 CNS
PC-3 prostate = system: PC-3 prostate
SK-MEL-5 melanoma = system: SK-MEL-5 melanoma
UACC-62 melanoma = system: UACC-62 melanoma
LOX IMVI melanoma = system: LOX IMVI melanoma
SK-MEL-28 melanoma = system: SK-MEL-28 melanoma

Measured: growth

O=C(N/N=C\c1cc(Cl)ccc1O)c1ccncc1
inactive: HCT-15 colon 26.3% | HT29 colon 65.4% | SNB-75 CNS 74.2% | SNB-19 CNS 62% | U251 CNS 43.9% | PC-3 prostate 61% | SK-MEL-5 melanoma 37% | UACC-62 melanoma 46.2% | LOX IMVI melanoma 30.9% | SK-MEL-28 melanoma 64.5%

COc1ccc(C2C=C(c3ccc(Cl)c(Cl)c3)N=C3SC(C)=CN32)cc1 (stereo not given)
inactive: HCT-15 colon 85.5% | HT29 colon 71.1% | SNB-75 CNS 89.8% | SNB-19 CNS 96.6% | U251 CNS 84.2% | PC-3 prostate 90.5% | SK-MEL-5 melanoma 93.6% | UACC-62 melanoma 92.1% | LOX IMVI melanoma 83.4% | SK-MEL-28 melanoma 104%

COc1ccc(N2CCN(c3nc(-c4ccccc4)c(C#N)c(=O)[nH]3)CC2)cc1
inactive: HCT-15 colon 99.4% | HT29 colon 108% | SNB-75 CNS 73.2% | SNB-19 CNS 103% | U251 CNS 95.6% | PC-3 prostate 87.2% | SK-MEL-5 melanoma 96.4% | UACC-62 melanoma 94.8% | LOX IMVI melanoma 99.4% | SK-MEL-28 melanoma 110%

CCCCCCCCCCCC(=O)NCCCN(C)C
inactive: HCT-15 colon 93.8% | HT29 colon 65.5% | SNB-75 CNS 75.2% | SNB-19 CNS 102% | U251 CNS 75% | PC-3 prostate 75.5% | SK-MEL-5 melanoma 105% | UACC-62 melanoma 101% | LOX IMVI melanoma 69% | SK-MEL-28 melanoma 91.9%

CCOC(=O)c1cc2c(n1Cc1cccc(OC)c1)-c1oncc1CC2
active: HT29 colon 4.06% | SNB-75 CNS -5.1% | SK-MEL-5 melanoma 8.61%
inactive: HCT-15 colon 28.7% | SNB-19 CNS 37.4% | U251 CNS 22.4% | PC-3 prostate 32.7% | UACC-62 melanoma 30.8% | LOX IMVI melanoma 41.7% | SK-MEL-28 melanoma 37.8%

COc1cc(/C=C2\C(=O)Nc3cc(C)c(O)cc32)cc(OC)c1OC
inactive: HCT-15 colon 33.7% | HT29 colon 22.4% | SNB-75 CNS 55.1% | SNB-19 CNS 71.6% | U251 CNS 44.5% | PC-3 prostate 33.5% | SK-MEL-5 melanoma 47% | UACC-62 melanoma 57.9% | LOX IMVI melanoma 45.7% | SK-MEL-28 melanoma 73.2%

COc1ccc(/C=C2\SC(=S)N(CCCN3CCOCC3)C2=O)c(OC)c1
inactive: HCT-15 colon 91.9% | HT29 colon 96.2% | SNB-75 CNS 99.4% | SNB-19 CNS 99.8% | U251 CNS 97.3% | PC-3 prostate 93.2% | SK-MEL-5 melanoma 90% | UACC-62 melanoma 90.8% | LOX IMVI melanoma 97.8% | SK-MEL-28 melanoma 106%

CCOC(=O)CNC(=O)Nc1ccc(Oc2ccc(NC(=O)NCC(=O)OCC)cc2)cc1
inactive: HCT-15 colon 99.2% | HT29 colon 107% | SNB-75 CNS 74.4% | SNB-19 CNS 104% | U251 CNS 93.8% | PC-3 prostate 86.9% | SK-MEL-5 melanoma 97.1% | UACC-62 melanoma 92.4% | LOX IMVI melanoma 91.9% | SK-MEL-28 melanoma 91%

C/C(=N\NC(=O)c1sc(=S)n(C)c1N)c1cc2ccccc2o1
inactive: HCT-15 colon 48% | HT29 colon 36.6% | SNB-75 CNS 53% | SNB-19 CNS 89.9% | U251 CNS 56.5% | PC-3 prostate 45.5% | SK-MEL-5 melanoma 43.1% | UACC-62 melanoma 71.3% | LOX IMVI melanoma 25.6% | SK-MEL-28 melanoma 71.8%

C#CCn1c(-c2cccc(OCCCCl)c2)nc2c1c(=O)n(C)c(=O)n2C
inactive: HCT-15 colon 86.9% | HT29 colon 102% | SNB-75 CNS 89% | SNB-19 CNS 97% | U251 CNS 90.7% | PC-3 prostate 26% | SK-MEL-5 melanoma 61.4% | UACC-62 melanoma 46.2% | LOX IMVI melanoma 93.8% | SK-MEL-28 melanoma 95.7%

CCN(CCCNC(=O)Cc1cc(=O)oc2cc(N(C)C)ccc12)CCNc1ccnc2cc(Cl)ccc12
inactive: HCT-15 colon 83.2% | HT29 colon 18.6% | SNB-75 CNS 88.6% | SNB-19 CNS 91.5% | U251 CNS 58.9% | PC-3 prostate 78.7% | SK-MEL-5 melanoma 76.2% | UACC-62 melanoma 98.7% | LOX IMVI melanoma 66.4% | SK-MEL-28 melanoma 85%

N=C(N)c1ccc(-c2ccc(-c3ccccc3)s2)cc1F
active: HCT-15 colon -77.1% | HT29 colon -89.8% | SNB-75 CNS -92.4% | SNB-19 CNS -75.9% | U251 CNS -94.5% | PC-3 prostate -88% | SK-MEL-5 melanoma -97% | UACC-62 melanoma -93.1% | LOX IMVI melanoma -81.4% | SK-MEL-28 melanoma -96.2%

COc1ccc(Cn2cc3c(c2-c2cc(OC)c(OC)c(OC)c2)CCc2cnoc2-3)cc1[N+](=O)[O-]
inactive: HCT-15 colon 34.2% | HT29 colon 13.1% | SNB-75 CNS 18.5% | SNB-19 CNS 43.2% | U251 CNS 39.8% | PC-3 prostate 27.6% | SK-MEL-5 melanoma 16% | UACC-62 melanoma 35.4% | LOX IMVI melanoma 39.6% | SK-MEL-28 melanoma 68.9%

Cc1cc(/C=C2\SC(=Nc3ccccc3)N(C3CCCC3)C2=O)c(C)n1-c1ccc(Cl)cc1
active: HCT-15 colon -28.2% | HT29 colon -65.8% | SNB-75 CNS -51.3% | SNB-19 CNS -65.8% | U251 CNS -91.1% | PC-3 prostate -63.4% | SK-MEL-5 melanoma -97.9% | UACC-62 melanoma -56.3% | LOX IMVI melanoma -72.7% | SK-MEL-28 melanoma -69.8%
